Growth data for nine compounds are collected here from PubChem BioAssay (NCI).

About 83,000 compounds went through this panel and 20% of them were active in at least one assay; those are over-represented in the sample as a whole.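 Plates (96-well) were seeded with cells, treated with compound at one concentration, and incubated for 48 hours before percent growth was determined.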 Unmarked numbers belong to inactive results. The source made the active and inactive calls. Rule for the calls: active = growth percent below 10; inactive = the rest.

Common to all, as to assay: NCI-60 one-dose screen, 48 h (100 = growth as untreated, 0 = no growth, -100 = all killed)
The test system of one assay is HCT-15 colon. The settings on record: 10 µM unless noted.
The next assay has as its system HT29 colon. Conditions: 10 µM unless noted.
Another assay deals with SNB-19 CNS. The settings on record: 10 µM unless noted.
The test system of another assay is U251 CNS. Conditions: 10 µM unless noted.
In the next assay the test system is SK-MEL-5 melanoma. The settings on record: 10 µM unless noted.
For another assay, the system named is UACC-62 melanoma. Conditions: 10 µM unless noted.
In another assay the test system is LOX IMVI melanoma. The settings on record: 10 µM.
The test system of a further assay is SK-MEL-28 melanoma. The settings on record: 10 µM unless noted.
The subject of another assay is SK-MEL-2 melanoma. The settings on record: 10 µM unless noted.
For a further assay, the system named is SN12C renal. Conditions: 10 µM unless noted.
The next assay relates to UO-31 renal. The settings on record: 10 µM unless noted.
For a further assay, the system named is TK-10 renal. Conditions: 10 µM unless noted.
The subject of a further assay is ACHN renal. The settings on record: 10 µM unless noted.
The next assay relates to CAKI-1 renal. Conditions: 10 µM unless noted.
The subject of another assay is A498 renal. The settings on record: 10 µM unless noted.
In the next assay the test system is CCRF-CEM leukemia. Conditions: 10 µM unless noted.
The next assay has as its system MOLT-4 leukemia. The settings on record: 10 µM unless noted.
The subject of a further assay is PC-3 prostate. Conditions: 10 µM unless noted.
The next assay has as its system EKVX NSCLC. The settings on record: 10 µM unless noted.

Regarding `CC(C)N(CCCC#N)C(C)C`, the growth in the assay on HCT-15 colon was 96.7%; with HT29 colon it was 86.6%; in the assay on SNB-19 CNS, 90.7%; in the assay with U251 CNS it was 92.4%; in the assay with SK-MEL-5 melanoma, 103%; with UACC-62 melanoma, 95.2%. For the same compound, the growth in the assay on LOX IMVI melanoma is 97.7%; in the assay with SK-MEL-28 melanoma, 95.3%; with SK-MEL-2 melanoma it was 121%; in the assay on SN12C renal it was 94%; in the assay with UO-31 renal it was 86%; in the assay on TK-10 renal it was 104%. Further, the growth with ACHN renal was 98%; in the assay on CAKI-1 renal, 95.1%; in the assay on A498 renal, 79.4%; in the assay on CCRF-CEM leukemia, 86.9%; in the assay with MOLT-4 leukemia it was 112%.
Take `O=C(O)c1cc(I)ccc1O`: the growth in the assay on HCT-15 colon was 101%; with HT29 colon, 104%; in the assay on SNB-19 CNS, 93.1%; with U251 CNS it was 100%; with PC-3 prostate it was 104%; in the assay with SK-MEL-5 melanoma it was 103%. The growth with LOX IMVI melanoma was 92%; in the assay with SK-MEL-28 melanoma, 113%; in the assay on SK-MEL-2 melanoma, 107%; in the assay on EKVX NSCLC, 100%; in the assay on SN12C renal it was 95.3%; in the assay on UO-31 renal, 90.7%. In addition, the growth with TK-10 renal was 93.3%; with ACHN renal, 97.6%; in the assay on CAKI-1 renal it was 103%; in the assay with A498 renal, 126%; in the assay with CCRF-CEM leukemia, 99.3%; in the assay on MOLT-4 leukemia, 108%.
In the case of `Nc1ncnc(Nc2ccc(C(F)(F)F)cc2)n1`, the growth is 103% in the assay on HCT-15 colon; 103% with HT29 colon; 98.8% with SNB-19 CNS; 94.2% in the assay with U251 CNS; 89.6% with PC-3 prostate; 99.6% with SK-MEL-5 melanoma. Moreover, the growth in the assay with UACC-62 melanoma was 89.1%; with LOX IMVI melanoma, 100%; in the assay on SK-MEL-28 melanoma, 104%; in the assay with SK-MEL-2 melanoma, 103%; in the assay on EKVX NSCLC, 99.7%; in the assay on SN12C renal, 99.8%. Moreover, the growth with UO-31 renal is 97.8%; with TK-10 renal it was 109%; in the assay with CAKI-1 renal, 93.2%; in the assay on CCRF-CEM leukemia, 116%; in the assay with MOLT-4 leukemia, 96.6%.
With `N#Cc1ccc(OC(=O)Nc2c(Cl)cc(Cl)cc2Cl)cc1`, the growth in the assay on HCT-15 colon was 107%; with HT29 colon, 104%; with SNB-19 CNS, 99.5%; in the assay with U251 CNS, 104%; with PC-3 prostate, 99.5%; in the assay with SK-MEL-5 melanoma it was 97.2%. In addition, the growth in the assay on UACC-62 melanoma was 102%; with SK-MEL-28 melanoma, 104%; in the assay on SK-MEL-2 melanoma, 118%; in the assay with EKVX NSCLC, 107%; in the assay with SN12C renal, 98.2%; with UO-31 renal it was 83.1%. Also, the growth was 104% in the assay with TK-10 renal; 104% in the assay on ACHN renal; 89.7% in the assay with CAKI-1 renal; 125% in the assay on A498 renal; 99.3% in the assay with CCRF-CEM leukemia; 111% in the assay with MOLT-4 leukemia.
Take `CCCCN(C=S)CCCC`: the growth is 98.1% with HCT-15 colon; 102% in the assay with HT29 colon; 94.3% with SNB-19 CNS; 90.3% with U251 CNS; 91.5% in the assay on PC-3 prostate; 101% with SK-MEL-5 melanoma. Moreover, the growth with UACC-62 melanoma was 96.4%; in the assay with LOX IMVI melanoma, 106%; in the assay on SK-MEL-28 melanoma, 96.2%; with SK-MEL-2 melanoma, 91.8%; with EKVX NSCLC it was 103%; in the assay with SN12C renal, 97.5%. For the same compound, the growth with UO-31 renal is 93.5%; in the assay on TK-10 renal, 98.4%; with ACHN renal, 95.7%; with CAKI-1 renal, 95.2%; with A498 renal it was 91.4%; in the assay on CCRF-CEM leukemia, 95.7%. For the same compound, the growth with MOLT-4 leukemia is 91.4%.
As to `CCCCCCCCCc1ccc(OC(C)=O)cc1`, the growth with HCT-15 colon is 111%; in the assay on HT29 colon, 102%; with SNB-19 CNS, 103%; with U251 CNS it was 97.9%; in the assay with PC-3 prostate, 94.1%; with SK-MEL-5 melanoma, 103%. Also, the growth is 107% with UACC-62 melanoma; 104% in the assay with LOX IMVI melanoma; 107% in the assay with SK-MEL-28 melanoma; 101% in the assay with SK-MEL-2 melanoma; 108% in the assay with EKVX NSCLC; 99.6% in the assay with SN12C renal. Also, the growth is 95.9% in the assay on UO-31 renal; 96.3% in the assay on TK-10 renal; 109% in the assay on ACHN renal; 103% in the assay with CAKI-1 renal; 70.1% in the assay with A498 renal; 108% in the assay with MOLT-4 leukemia.
For the compound `CSc1nsc(N)n1`, the growth with HCT-15 colon is 95.5%; with HT29 colon, 95.1%; in the assay with SNB-19 CNS, 96%; in the assay on U251 CNS, 94.9%; in the assay on PC-3 prostate, 93.6%; in the assay on SK-MEL-5 melanoma, 101%. Besides, the growth is 93.1% in the assay on UACC-62 melanoma; 98.2% in the assay on LOX IMVI melanoma; 106% in the assay on SK-MEL-28 melanoma; 94.2% with SK-MEL-2 melanoma; 97.4% with EKVX NSCLC; 96% in the assay on SN12C renal. Moreover, the growth in the assay on UO-31 renal is 82.3%; in the assay on TK-10 renal, 101%; in the assay on CAKI-1 renal, 97.2%; in the assay on A498 renal, 87.5%; with CCRF-CEM leukemia, 108%; in the assay with MOLT-4 leukemia it was 97.9%.
`NNc1ncccn1`: the growth is 106% in the assay with HCT-15 colon; 91.8% in the assay with HT29 colon; 111% with SNB-19 CNS; 102% in the assay with U251 CNS; 106% in the assay with PC-3 prostate; 115% in the assay with SK-MEL-5 melanoma. Further, the growth was 96.9% with LOX IMVI melanoma; 106% in the assay on SK-MEL-28 melanoma; 90.2% with SK-MEL-2 melanoma; 102% with EKVX NSCLC; 103% with SN12C renal; 83.5% in the assay on UO-31 renal. Moreover, the growth in the assay with TK-10 renal was 92.2%; with ACHN renal it was 105%; with CAKI-1 renal, 102%; in the assay on A498 renal, 91.7%; in the assay on MOLT-4 leukemia it was 110%.
In the case of `N#Cc1ccc(OC(=O)Nc2cc(Cl)cc(Cl)c2)cc1`, the growth with HCT-15 colon was 3.2% [100 µM] (active); in the assay on HT29 colon, 2.78% [100 µM] (active); in the assay with SNB-19 CNS it was 15.4% [100 µM]; in the assay on U251 CNS it was 4.68% [100 µM] (active); in the assay on SK-MEL-5 melanoma, -94.3% [100 µM] (active); in the assay with UACC-62 melanoma it was -33.1% [100 µM] (active). Further, the growth in the assay with SK-MEL-28 melanoma was 5.58% [100 µM] (active); in the assay with SK-MEL-2 melanoma it was -42.5% [100 µM] (active); in the assay with EKVX NSCLC, -2.41% [100 µM] (active); with SN12C renal it was -14% [100 µM] (active); in the assay with UO-31 renal, 5.42% [100 µM] (active); in the assay with TK-10 renal, -4.01% [100 µM] (active). The growth in the assay on ACHN renal is 0.368% [100 µM] (active); in the assay on CAKI-1 renal, -27.5% [100 µM] (active); with A498 renal it was -19.7% [100 µM] (active); in the assay with CCRF-CEM leukemia it was 2.17% [100 µM] (active); with MOLT-4 leukemia, -14.4% [100 µM] (active).
